Where a name gives a salt, the structure may show the parent alone. ± gives the standard deviation of the averaged measurements.
The compounds below were run on Danio rerio Tg(wt1b:EGFP) embryo, pronephros (assay: glomerular width (mean of left and right), fold change vs DMSO control; higher = wider glomerulus). Settings: 25 µM; exposure: 24-48 hpf.
How it was run: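 Dechorionated Tg(wt1b:EGFP) zebrafish embryos were incubated at 28.5°C from 24 to 48 hpf with 25 μM compound in HEPES-buffered E3 containing 0.5% DMSO and 0.003% PTU. Distances and angles between 16 manually set points on maximum projections of dorsal pronephros images were measured in Fiji, with values over 2 SD from the feature mean excluded. Each feature is a fold change relative to the mean of same-day DMSO-treated embryos.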

Row | Structure (SMILES) | glomerular width
1 | CC(C)NC[C@@H](O)COc1ccc(CC(N)=O)cc1 [(R)-(+)-Atenolol] | 0.977 ± 0.036
2 | CC1(C)O[C@@H]2C[C@H]3[C@@H]4CCC5=CC(=O)C=C[C@]5(C)[C@H]4[C@@H](O)C[C@]3(C)[C@]2(C(=O)CO)O1 [Desonide] | 1.33 ± 0.024
3 | CC(C)(C)NC[C@H](O)c1ccc(O)c(CO)c1 [Levalbuterol hydrochloride] | 1.07 ± 0.031
4 | C[C@H](N[C@@H](CCc1ccccc1)C(=O)O)C(=O)N1CCC[C@H]1C(=O)O [Enalaprilat dihydrate] | 1 ± 0.012
5 | CCN(CC)CCOC(=O)C1(C2CCCCC2)CCCCC1 [Dicyclomine hydrochloride] | 1.12 ± 0.03
6 | CCN(CC)CCNC(=O)c1cc(S(C)(=O)=O)ccc1OC [Tiapride hydrochloride] | 0.902 ± 0.073
7 | NS(=O)(=O)c1cc(Cl)c(Cl)c(S(N)(=O)=O)c1 [Dichlorphenamide] | 1.15 ± 0.06
8 | O=C(Nc1ccc([N+](=O)[O-])cc1Cl)c1cc(Cl)ccc1O [Niclosamide] | 0.907 ± 0.04
9 | NC(N)=Nc1nc(CSCC/C(N)=N/S(N)(=O)=O)cs1 [Famotidine] | 0.98 ± 0.038
10 | O=C1c2cccc(O)c2C(=O)c2c(O)cccc21 [1,8-Dihydroxyanthraquinone] | 1 ± 0.04
11 | Cc1c(-c2ccccc2)oc2c(C(=O)OCCN3CCCCC3)cccc2c1=O [Flavoxate hydrochloride] | 1.08 ± 0.037
12 | CCN(CCCCOC(=O)c1ccc(OC)c(OC)c1)C(C)Cc1ccc(OC)cc1 (configuration not stated) [Mebeverine hydrochloride] | 0.986 ± 0.044
13 | CC[C@@H](CO)NCCN[C@@H](CC)CO [Ethambutol dihydrochloride] | 0.965 ± 0.028
14 | NC(=O)c1ncn([C@@H]2O[C@H](CO)[C@@H](O)[C@H]2O)n1 [Ribavirin] | 0.965 ± 0.025
15 | CCCCC(=O)O[C@H]1CC[C@H]2[C@@H]3CCc4cc(O)ccc4[C@H]3CC[C@]12C [Estradiol Valerate] | 0.925 ± 0.016
16 | Cc1ccc(S(=O)(=O)NC(=O)NN2CCCCCC2)cc1 [Tolazamide] | 0.948 ± 0.015
17 | Cc1ncc(CO)c(CO)c1O [Pyridoxine hydrochloride] | 1.04 ± 0.019
18 | NS(=O)(=O)c1cc2c(cc1Cl)NCNS2(=O)=O [Hydrochlorothiazide] | 0.972 ± 0.024
19 | C[C@H](CCC(=O)O)[C@H]1CC[C@H]2[C@@H]3[C@@H](O)C[C@@H]4C[C@H](O)CC[C@]4(C)[C@H]3CC[C@]12C [Urosiol] | 0.775 ± 0.074
20 | OC[C@H]1O[C@@H](Oc2ccc(O)cc2)[C@H](O)[C@@H](O)[C@@H]1O [Arbutin] | 1.021 ± 0.0053
21 | NS(=O)(=O)c1cc2c(cc1Cl)NC(CC1CCCC1)NS2(=O)=O (configuration not stated) [Cyclopenthiazide] | 0.935 ± 0.03
22 | CCCN[C@H]1CCc2nc(N)sc2C1 [Pramipexole dihydrochloride] | 1.03 ± 0.049
23 | OCCN1CCN(CC/C=C2/c3ccccc3Sc3ccc(Cl)cc32)CC1 [Zuclopenthixol dihydrochloride] | 0.97247 ± 0.0005

What follows are compounds tested on Danio rerio Tg(wt1b:EGFP) embryo, pronephros (assay: fraction of imaged embryos annotated as normal kidney; higher = less nephrotoxic; extreme values may be limits of the assay). Settings: 25 µM; exposure: 24-48 hpf.
How it was run: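 Dechorionated Tg(wt1b:EGFP) zebrafish embryos were exposed in 12-well plates to 25 μM compound in 0.5% DMSO, 5 mM HEPES-buffered E3 with 0.003% PTU, from 24 to 48 hpf at 28.5°C. Tricaine-anaesthetised larvae were oriented dorsally in agarose-filled 96-well plates, and pronephroi were imaged by widefield fluorescence (470 nm, 10 z-slices). Each embryo was manually annotated from maximum projections. The read-out is the fraction of embryos per treatment assigned to the normal-kidney category.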

Row | Structure (SMILES) | fraction of imaged embryos annotated as normal kidney
24 | CCC1(c2ccccc2)NC(=O)N(C)C1=O (configuration not stated) [Mephenytoin] | 0.75
25 | Cc1c(N)c(=O)n(-c2ccccc2)n1C [Ampyrone] | 0.917
26 | Cc1ncc([N+](=O)[O-])n1CC(C)O (configuration not stated) [Secnidazole] | 0.833
27 | CCCOc1ccc2[nH]c(NC(=O)OC)nc2c1 [Oxibendazol] | 0
28 | CCc1cc(C(N)=S)ccn1 [Ethionamide] | 0.75
29 | CCCc1nc(C)c2c(=O)nc(-c3cc(S(=O)(=O)N4CCN(CC)CC4)ccc3OCC)[nH]n12 [Vardenafil] | 0.667
30 | COc1cc(NS(=O)(=O)c2ccc(N)cc2)ncn1 [Sulfamonomethoxine] | 0.833
31 | Nc1nc(F)nc2c1ncn2[C@@H]1O[C@H](CO)[C@@H](O)[C@@H]1O [Fludarabine] | 1
32 | Oc1c(I)cc(Cl)c2cccnc12 [Clioquinol] | 0
33 | Cc1cccc(C)c1NC(=O)C1CCCCN1C (configuration not stated) [Mepivacaine hydrochloride] | 0.917
34 | Nc1cc(-c2ccncc2)c[nH]c1=O [Amrinone] | 0.917
35 | CC(=O)NCCCS(=O)(=O)O [Acamprosate calcium] | 0.75
36 | CN1C2CCCC1CC(NC(=O)c1nn(C)c3ccccc13)C2 (configuration not stated) [Granisetron] | 0.917
37 | N[C@@H](C(=O)N[C@@H]1C(=O)N2C(C(=O)O)=C(Cl)CC[C@H]12)c1ccccc1 [Loracarbef] | 0.917
38 | COC(=O)Nc1nc2cc(C(=O)c3ccc(F)cc3)ccc2[nH]1 [Flubendazol] | 0.833
39 | Nc1nc(=S)c2ncn([C@@H]3O[C@H](CO)[C@@H](O)[C@H]3O)c2[nH]1 [Thioguanosine] | 0.917
40 | CC(C)NC[C@@H](O)COc1ccc(CC(N)=O)cc1 [(R)-(+)-Atenolol] | 0.917
41 | CC1(C)O[C@@H]2C[C@H]3[C@@H]4CCC5=CC(=O)C=C[C@]5(C)[C@H]4[C@@H](O)C[C@]3(C)[C@]2(C(=O)CO)O1 [Desonide] | 0.167
42 | CC(C)(C)NC[C@H](O)c1ccc(O)c(CO)c1 [Levalbuterol hydrochloride] | 0.917
43 | C[C@H](N[C@@H](CCc1ccccc1)C(=O)O)C(=O)N1CCC[C@H]1C(=O)O [Enalaprilat dihydrate] | 1

Row | Structure (SMILES) | fraction of imaged embryos annotated as normal kidney
44 | CCN(CC)CCOC(=O)C1(C2CCCCC2)CCCCC1 [Dicyclomine hydrochloride] | 0.727
45 | CCN(CC)CCNC(=O)c1cc(S(C)(=O)=O)ccc1OC [Tiapride hydrochloride] | 0.909
46 | NS(=O)(=O)c1cc(Cl)c(Cl)c(S(N)(=O)=O)c1 [Dichlorphenamide] | 0.727
47 | O=C(Nc1ccc([N+](=O)[O-])cc1Cl)c1cc(Cl)ccc1O [Niclosamide] | 0.455
48 | NC(N)=Nc1nc(CSCC/C(N)=N/S(N)(=O)=O)cs1 [Famotidine] | 0.833
49 | O=C1c2cccc(O)c2C(=O)c2c(O)cccc21 [1,8-Dihydroxyanthraquinone] | 0.917
50 | Cc1c(-c2ccccc2)oc2c(C(=O)OCCN3CCCCC3)cccc2c1=O [Flavoxate hydrochloride] | 0.75
51 | CCN(CCCCOC(=O)c1ccc(OC)c(OC)c1)C(C)Cc1ccc(OC)cc1 (configuration not stated) [Mebeverine hydrochloride] | 0.833
52 | CC[C@@H](CO)NCCN[C@@H](CC)CO [Ethambutol dihydrochloride] | 0.75
53 | NC(=O)c1ncn([C@@H]2O[C@H](CO)[C@@H](O)[C@H]2O)n1 [Ribavirin] | 0.75
54 | CCCCC(=O)O[C@H]1CC[C@H]2[C@@H]3CCc4cc(O)ccc4[C@H]3CC[C@]12C [Estradiol Valerate] | 0.583
55 | Cc1ccc(S(=O)(=O)NC(=O)NN2CCCCCC2)cc1 [Tolazamide] | 0.917
56 | Cc1ncc(CO)c(CO)c1O [Pyridoxine hydrochloride] | 1
57 | NS(=O)(=O)c1cc2c(cc1Cl)NCNS2(=O)=O [Hydrochlorothiazide] | 0.833
58 | C[C@H](CCC(=O)O)[C@H]1CC[C@H]2[C@@H]3[C@@H](O)C[C@@H]4C[C@H](O)CC[C@]4(C)[C@H]3CC[C@]12C [Urosiol] | 0.583
59 | OC[C@H]1O[C@@H](Oc2ccc(O)cc2)[C@H](O)[C@@H](O)[C@@H]1O [Arbutin] | 0.917
60 | NS(=O)(=O)c1cc2c(cc1Cl)NC(CC1CCCC1)NS2(=O)=O (configuration not stated) [Cyclopenthiazide] | 1
61 | CCCN[C@H]1CCc2nc(N)sc2C1 [Pramipexole dihydrochloride] | 0.833
62 | OCCN1CCN(CC/C=C2/c3ccccc3Sc3ccc(Cl)cc32)CC1 [Zuclopenthixol dihydrochloride] | 0.833

Reference: the supplement of paper PMC7366291
